gsp agonist – agonists of gsp mutant (McCune-Albright syndrome) | gsp mutant cells, cAMP HTRF, 30 min | Potency, µM (top dose mostly 76.9 µM), without a hit: at the highest dose activation (cAMP increase), usual class: activators | 340,000 tested, 0.13% active | AID 624287; active = well fitted activation curve with a large enough effect; inconclusive = small, poorly fitted or top-dose-only effect, or another doubt; inactive = no such curve, though single readings can be large or run the other way; cell line not stated here;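 note: phosphodiesterase inhibitor Ro 20-1724 added with compounds to block cAMP breakdown; potency is the fitted concentration of half-maximal effect; nearly all actives have a fitted effect of over 60% in size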
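Cells in DMEM/10% FBS with G418 were pretreated with compounds in DMSO plus […] (300 uM stock) for 30 min at 37C. cAMP was measured by HTRF (cAMP-d2 plus anti-cAMP antibody-K) after 30 min at room temperature.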
CCT modulator – changes cytosolic chaperonin activity; purified chaperonin ATPase assay, HTRF ADP detection, 30 min; activity change, % (concentration not given with the values), hits read low; 360,000 tested, 0.3% active; in the data active = activity change below about -30%; note: % is set by controls: 0 for no effect and ±100 for the full control effect
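First, chaperonin was dispensed at 40 nM or 20 nM final depending on batch activity. Next, compounds were pinned at 76 uM and ATP added at 10 uM. After 30 min at 37 °C, ADP detection reagents ran 30 min at ambient temperature.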
MmCpn inh – M. maripaludis TRiC chaperonin inhibition. purified Mm-Cpn ATPase, ADP Transcreener TR-FRET. Potency, µM (top dose mostly 76.9 µM), for inactives: at the top dose activity, negative = inhibition, hits mostly inhibitors. 330,000 tested, 0.031% active. AID 504842; active = well fitted inhibition curve with a large enough effect; inconclusive = small, poorly fitted or top-dose-only effect; note: potency is the fitted concentration of half-maximal effect; % is set by controls: 0 for no effect and ±100 for the full control effect; nearly all actives have a fitted effect of over 80% in size
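Purified archaeal chaperonin (25 nM final) was preincubated with compound for 10 min at 37°C, then ATP (10 uM final) was added for 30 min at 37°C in Tris pH 7.4/KCl/MgCl2/DTT buffer. ADP was quantified by HTRF Transcreener TR-FRET.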
gsp antagonist – antagonizes gsp, the McCune-Albright syndrome mutation | gsp-mutant cells, cAMP HTRF, 30 min | Potency, µM (titrated, usually from 76.9 µM), for inactives: at the highest dose activity change, negative = inhibition, most hits filed as inhibitors | 340,000 tested, 0.4% active; calls by dose curve; cell line not stated here;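 note: intracellular cAMP measured with PDE inhibitor Ro 20-1724 present during compound exposure; potency is the fitted concentration of half-maximal effect; % is set by controls: 0 for no effect and ±100 for the full control effect; nearly all actives have a fitted effect of over 65% in size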
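HTRF cAMP read-out (cAMP-d2 plus anti-cAMP antibody-K in lysis buffer, 30 min RT). Before lysis, cells are exposed to compounds with […] for 30 min at 37C in DPBS containing Ca/Mg, BSA and Tween 20.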
uPA surface inh – inhibitors of cell surface uPA generation. Potency, µM (series often up to 38.3 µM), for inactives: at the top dose activity change, negative = inhibition, actives largely listed as inhibitors. cell surface uPA generation assay, qHTS. AID 540303. 330,000 tested, 0.31% active; active = well fitted inhibition curve with a large enough effect; inconclusive = small, poorly fitted or top-dose-only effect; inactive = no such curve, though single readings can be large or run the other way; tested in mouse RAW 264.7 cells; note: potency is the fitted concentration of half-maximal effect; % is set by controls: 0 for no effect and ±100 for the full control effect; nearly all actives have a fitted effect of over 55% in size
TSHR antag – blocks TSH signaling through the human TSH receptor; TSHR-expressing cells, TSH-stimulated cAMP HTRF, 2 h; active compounds read low; 330,000 tested, 0.2% active; activity change, negative = inhibition, % at 11.5 µM; P16473;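 active = activity change below a set negative limit, meaning inhibition stronger than a set level, cut at about -70% in these data; inconclusive = activity change between two set negative limits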; note: % is set by controls: 0 for no effect and ±100 for the full control effect
Target sequence (P16473 whole entry, looked up): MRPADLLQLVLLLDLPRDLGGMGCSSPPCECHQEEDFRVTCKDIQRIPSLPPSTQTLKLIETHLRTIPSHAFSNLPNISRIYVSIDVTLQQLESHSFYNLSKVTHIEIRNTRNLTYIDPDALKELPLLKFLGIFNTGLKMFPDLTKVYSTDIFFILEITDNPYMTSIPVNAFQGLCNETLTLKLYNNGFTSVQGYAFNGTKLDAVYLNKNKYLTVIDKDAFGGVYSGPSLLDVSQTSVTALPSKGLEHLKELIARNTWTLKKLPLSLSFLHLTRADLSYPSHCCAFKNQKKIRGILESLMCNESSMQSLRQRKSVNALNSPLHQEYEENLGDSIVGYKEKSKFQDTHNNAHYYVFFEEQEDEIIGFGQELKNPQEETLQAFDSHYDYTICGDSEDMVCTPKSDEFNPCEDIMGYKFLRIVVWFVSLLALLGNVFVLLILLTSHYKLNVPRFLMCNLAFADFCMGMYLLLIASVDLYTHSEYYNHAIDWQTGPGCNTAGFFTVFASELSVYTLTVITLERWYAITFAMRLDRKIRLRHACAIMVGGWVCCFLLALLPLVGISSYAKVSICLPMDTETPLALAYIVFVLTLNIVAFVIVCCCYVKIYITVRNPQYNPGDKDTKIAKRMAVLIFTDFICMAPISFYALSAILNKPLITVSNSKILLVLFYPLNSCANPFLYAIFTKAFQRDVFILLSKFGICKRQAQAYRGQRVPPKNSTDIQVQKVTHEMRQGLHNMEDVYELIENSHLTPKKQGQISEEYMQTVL
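Inhibition of cAMP made by TSHR-expressing cells under TSH stimulation (4nM final, EC80; 2 h, 37 deg C) is quantified with a one-step lysis HTRF kit, anti-cAMP cryptate versus cAMP-d2.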
Starred values were filed as active, the others as inactive; ? = inconclusive; nt = not tested or not shown; [ ] = dose if it differs, or a comment. Shown are actives, neighbours in structure and some others; about 1.2% of the full set was active somewhere.

SMILES	gsp agonist	CCT modulator	MmCpn inh	gsp antagonist	uPA surface inh	TSHR antag
COc1ccccc1CN1C[C@@H]2C[C@@H](C3=Cc4cccc(OC)c4OC3)N3CCC[C@@]23C1=O	11%[15.4 µM]	-2	-2%	-11%	1%	3
COc1ccc(C(=O)c2c[nH]c(C(=O)NCc3ccco3)c2)cc1	-35%	1	2%	-8%	0%	-1
O=c1cc(-c2ccccc2)[nH]c2cc(Cl)ccc12	33%	-2	-5%	8%	0.045µM*	-2
CCCOC(=O)CSC1=C(C#N)C(c2ccccc2OCC)C(C#N)C(=O)N1 (centres undefined)	-11%	0	-2%	-26%	2%	-13
O=C(NN1C(=O)c2cc(Br)ccc2NC1c1cc(Br)cc(Br)c1O)c1ccncc1 (centres undefined)	-3%[15.4 µM]	-1	-3%	-16%	3%	-7
COc1ccc(C(NC(=O)c2c(F)c(F)c(F)c(F)c2F)c2ccccc2)cc1 (centres undefined)	-38%	0	-15%	32µM*	-6%	?
COCCNC(=O)c1ccc2c3n(nc2c1)-c1ccccc1CO3	nt	0	0%	4%	4µM*	-48
O=C(O)CCN1C(=O)c2ccc(NC(=O)Cc3ccc(Cl)cc3)cc2C1=O	9%	-32*	1%	3%	4%	0
COc1ccc(C2OCC3(O)C(c4ccc(OC)c(OC)c4)OCC23)cc1OC (centres undefined)	-40%	1	1%	0%	-6%	-3
CC(NC(=O)/C=C/c1ccccc1)c1ccccc1 (centres undefined)	0%[15.4 µM]	-2	2%	5%	-2%	-10
O=C(Nc1cccc(C(=O)N2CCCCC2)c1)C1CC1	nt	-48*	nt	6%	13%	nt
CC1(C)Cc2c(c(-c3ccco3)nc3sc4c(NCCN5CCOCC5)ncnc4c23)CO1	5%[15.4 µM]	-1	-1%	-7%	-10%	-7
COc1cc([N+](=O)[O-])ccc1NC(=O)NCc1cccnc1	14%	0	1%	5%	3%	-76*
Cn1c(=O)cc(SCC(=O)N2CCOCC2)c2ccc(Cl)cc21	?	-1	-2%	-19%	-3%	-1
Cc1cccc(-n2nc3c(c2NC(=O)CCC2CCCCC2)CS(=O)C3)c1C (centres undefined)	18%	0	-2%	5%	-25%	-3
COc1ccc(CC(=O)OCC(=O)c2ccc(OC)cc2)cc1	-2%[15.4 µM]	1	-1%	-7%	2%	2
COCCCN1C(=O)C(O)=C(C(=O)c2ccc(C)o2)C1c1cccc(Br)c1 (centres undefined)	13µM*	2	-2%	11%	0%	11
CCCCNC(=O)c1sc(=S)n2c1[nH]c(=O)c1ccc(C(=O)NCCc3ccc(OC)c(OC)c3)cc12	?	-3	3%	35µM*	5%	-37
CC1(C)Cc2c(sc(NC(=O)C(C)(C)C)c2C#N)C(C)(C)N1	-25%	1	-2%	19%	-7%	-3
COC(=O)CSc1nc2c(cnn2-c2ccc(F)cc2)c(=O)[nH]1	-20%	-32*	-2%	4%	-1%	-6
CCCSc1ccc(C(=O)Nc2ccc(Cl)cc2)cn1	-77%	0	-5%	-1%	-2%	-12
COc1cc(/C=C(\C#N)c2nc3ccc(C)cc3[nH]2)c([N+](=O)[O-])cc1OC	-12%	-2	0%	25%	4%	8
Cc1nn(CC(=O)Nc2ccc3c(c2)OCCO3)c(C)c1[N+](=O)[O-]	-5%[15.4 µM]	-33*	0%	2%	0%	4
O=C(/C=C/c1ccc(-c2ccccc2[N+](=O)[O-])o1)c1ccco1	-15%[15.4 µM]	-6	1%	?	-6%	-6
COc1ccccc1N1CCN(c2cc(=O)n(Cc3ccc(F)cc3)c(=O)[nH]2)CC1	3%	0	1%	8%	2.8µM*	5
SMILES	gsp agonist	CCT modulator	MmCpn inh	gsp antagonist	uPA surface inh	TSHR antag
CC1(C(=O)N2CC3(CC(c4cccc(NC(=O)CC(c5ccccc5)c5ccccc5)c4)=NO3)C[C@@H]2C(N)=O)CC1 (some centres undefined)	nt	0	1%	-6%	8%	-4
O=C(O)CCCNc1cc(N2CCN(C(=O)c3ccco3)CC2)c2noc3c2c1C(=O)c1ccccc1-3	-48%	0	35µM*	?	-3%	-38
COc1cc(NC(=O)c2ccccc2[N+](=O)[O-])ccc1NC(=O)c1cc2ccccc2o1	24%	2	nt	22µM*	-15%	nt
O=c1cc(-c2c(F)c(F)c(F)c(F)c2F)oc2c(F)c(F)c(F)c(F)c12	nt	nt	0%	nt	nt	-76*
O=C(O)COc1ccc(S(=O)(=O)c2ccc(OCC(=O)O)cc2)cc1	-5%	1	2%	6%	0%	-19
O=C(O)CSCC(=O)Nc1cccc2ccccc12	-48%	0	-1%	0%	5%	2
O=C(NCCNC(=O)c1cnccn1)c1ccc(Cl)cc1	26%	0	0%	11%	-3%	31
N=C1/C(=C/c2cccs2)C(=O)N=C2SN=C(SCc3ccccc3)N12	16%	0	1%	32µM*	0%	-16
O=[N+]([O-])c1nn(-c2ccc3c(c2)OCCO3)n(O)c1=NC1CCN(Cc2ccccc2)CC1	1%	-1	-3%	-21%	4.5µM*	-9
C=CCNC(=O)c1ccc2c3n(nc2c1)-c1ccccc1CO3	nt	-1	-2%	-10%	1.4µM*	4
Cc1c(C(=O)Nc2nnc(C(F)(F)F)s2)oc2ccccc12	-22%	1	-1%	?	5%	-22
O=C(c1cc(Cl)ccc1Cl)N1CCN(c2ccccn2)CC1	28%	-2	1%	-5%	0%	-2
COc1ccc(-c2cc(C(F)F)n3ncc(C(=O)N4CCN(C(=O)c5ccco5)CC4)c3n2)cc1	-25%	-1	0%	-8%	10µM*	-8
c1ccc2c(Nc3nc(N4CCOCC4)c4ccccc4n3)cccc2c1	4%[15.4 µM]	-1	2%	?	12%	-13
Cn1c(=O)c2c(nc(CN3CCN(Cc4ccccc4)CC3)n2Cc2cccc(Cl)c2)n(C)c1=O	4%	-2	0%	4%	-27%	-5
CCOc1ccccc1NC(=O)c1cc(S(=O)(=O)NCc2ccco2)ccc1F	3%	-67*	-2%	-9%	-9%	-10
COc1ccc(NC(=O)Cn2nnc(C(=O)NCc3cccs3)c2N)c(OC)c1	?	-6	2%	9%	8%	-132*
CCCCC(=O)NC(c1cccs1)c1cc(Cl)c2cccnc2c1O (centres undefined)	5%	1	-4%	-3%	?	20
Cc1cc(C)n2nc(SCCOc3ccc(F)cc3)nc2n1	1%	-2	2%	0%	3%	-7
CC1(C)CC(=O)C/C(=N\NC(=O)C2CC23CCC3)C1 (centres undefined)	-4%[15.4 µM]	1	50µM*	-12%	nt	0
COc1ccc(-c2nn(-c3ccccc3)cc2/C=N/NC(=O)c2ccc(Br)o2)cc1	2%	1	-1%	?	-14%	-95*

Assay outcomes from PubChem BioAssay.
